# Assay outcomes: PubChem BioAssay, National Center for Advancing Translational Sciences (NCATS)
# PLK1 PBD block: inhibitors of human PLK1 polo-box domain binding | AID 720504 | Plk1 PBD binding of FITC phosphopeptide, fluorescence polarization | hit rate 2.8% among 360,000 | P53350 | Potency, µM, inactives show max response, negative = inhibition, actives largely listed as inhibitors; also: series mostly up to about 57 µM; % is scaled to controls: 0 for no effect and ±100 for the full control effect; nearly all actives have a fitted effect of over 65% in size
# HP1b chromo inh: inhibitors of HP1-beta chromodomain binding to methylated histone tails; hit rate 0.56% among 390,000; AlphaScreen HP1-beta / biotin-H3K9me3 peptide binding; AID 540317; P83916; Potency, µM (top dose mostly 114 µM), without a hit: at the highest dose activity change, negative = inhibition, hits mostly inhibitors; also: nearly all actives have a fitted effect of over 70% in size
#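 Compound inhibition of the preformed complex between 50 nM HP1-beta and 50 nM biotinylated H3K9me3 peptide was read by AlphaScreen. Buffer was PBS pH 7.4 with 0.01% Tween-20. Incubations ran 30 min at room temperature, with 10 ug/mL donor/acceptor beads.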
# G9a inh: G9a (human) methyltransferase inhibition | G9a H3K9 monomethylation, AlphaScreen, 2 h | Potency, µM (series often up to 102 µM), for inactives: top-dose activity, negative = inhibition, actives largely listed as inhibitors | hit rate 8.8% among 350,000 | AID 504332; also: % is scaled to controls: 0 for no effect and ±100 for the full control effect; nearly all actives have a fitted effect of over 75% in size
#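 Quantitative HTS format: methyltransferase activity on a biotin-tagged H3K9 peptide is measured by AlphaScreen, using a rabbit anti-monomethyl-H3K9 antibody with streptavidin donor and anti-IgG acceptor beads. Final levels are 20 nM enzyme, 500 nM peptide, 20 uM SAM; 2 h RT.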
# VDR inhibitor: blocks the human vitamin D receptor; hit rate 0.93% among 400,000; Potency, µM, for the others: max response, negative = inhibition, actives largely listed as inhibitors; AID 504847; VDR-SRC2-3 peptide fluorescence polarization, 2 h; also: % is scaled to controls: 0 for no effect and ±100 for the full control effect
#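 Reagent solutions, kept cold and dark, are dispensed first; compounds are then pinned in at 23 nl, plates briefly spun, and incubated 2 h at ambient temperature. Inhibition of VDR–SRC2-3 peptide binding is read by fluorescence polarization.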
# BAZ2B inh: inhibitors of human BAZ2B bromodomain; AlphaScreen BAZ2B-H3K14Ac peptide displacement; Potency, µM (doses to about 114 µM), without a hit: top-dose activity change, negative = inhibition, actives largely listed as inhibitors; hit rate 4.4% among 360,000; AID 504333; also: % is scaled to controls: 0 for no effect and ±100 for the full control effect; nearly all actives have a fitted effect of over 60% in size
#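 Inhibition is scored as reduced AlphaScreen emission. The BAZ2B/b-H3(5-23)K14Ac complex (50 nM each) in PBS pH 7.4, 0.01% Tween-20 meets compound (up to 110 uM) for 30 min at RT before bead addition.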
# JMJD2A Tudor: JMJD2A Tudor domain (human) inhibition; O75164; AlphaScreen JMJD2A-Tudor / H3K4me3 peptide binding; Potency, µM (doses to about 114 µM), without a hit: at the top dose activity change, negative = inhibition, actives largely listed as inhibitors; hit rate 4.4% among 390,000; also: % is scaled to controls: 0 for no effect and ±100 for the full control effect; nearly all actives have a fitted effect of over 50% in size
# Target sequence (O75164 whole entry, looked up, the tested form may be a part): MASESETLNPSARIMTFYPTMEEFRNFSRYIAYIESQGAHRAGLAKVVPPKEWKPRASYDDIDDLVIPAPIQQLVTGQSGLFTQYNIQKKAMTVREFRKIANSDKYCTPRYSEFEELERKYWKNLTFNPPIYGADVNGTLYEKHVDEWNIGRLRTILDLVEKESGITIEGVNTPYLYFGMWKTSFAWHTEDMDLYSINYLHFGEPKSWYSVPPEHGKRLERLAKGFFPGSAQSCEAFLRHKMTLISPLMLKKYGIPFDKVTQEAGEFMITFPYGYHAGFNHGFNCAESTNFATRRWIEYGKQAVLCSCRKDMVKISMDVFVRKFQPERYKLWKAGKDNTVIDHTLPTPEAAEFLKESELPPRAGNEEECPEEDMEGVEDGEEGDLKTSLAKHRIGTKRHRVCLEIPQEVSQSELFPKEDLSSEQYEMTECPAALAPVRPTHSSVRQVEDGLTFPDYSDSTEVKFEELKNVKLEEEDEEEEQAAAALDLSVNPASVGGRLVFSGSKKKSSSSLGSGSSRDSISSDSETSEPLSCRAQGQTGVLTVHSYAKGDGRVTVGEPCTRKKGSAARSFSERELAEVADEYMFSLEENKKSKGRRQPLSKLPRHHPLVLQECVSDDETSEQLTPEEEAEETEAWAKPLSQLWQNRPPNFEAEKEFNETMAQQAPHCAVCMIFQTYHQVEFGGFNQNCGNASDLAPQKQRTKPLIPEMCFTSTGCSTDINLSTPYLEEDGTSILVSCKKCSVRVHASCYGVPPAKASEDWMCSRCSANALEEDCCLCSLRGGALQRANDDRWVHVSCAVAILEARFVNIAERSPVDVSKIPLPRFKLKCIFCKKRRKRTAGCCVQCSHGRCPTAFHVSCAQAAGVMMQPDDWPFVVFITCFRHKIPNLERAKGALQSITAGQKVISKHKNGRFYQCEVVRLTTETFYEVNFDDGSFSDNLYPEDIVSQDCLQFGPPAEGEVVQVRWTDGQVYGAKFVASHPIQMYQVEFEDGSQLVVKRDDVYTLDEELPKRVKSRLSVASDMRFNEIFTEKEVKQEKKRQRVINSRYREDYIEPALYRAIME
# * marks the source's active call; other numbers are inactive results; ? = inconclusive; / = no result given; [ ] = remark or other dose. A selection: hits, their analogues and other compounds. The true share with any hit is near 11%. Calls follow the shape of the dose curve; as a rule, active = well fitted curve in the direction sought with a large enough effect; inconclusive = small, poorly fitted or top-dose-only effect, or another doubt; inactive = no such curve, though single readings can be large; an effect the other way counts as inactive or inconclusive. Potency is read from the fitted curve at half-maximal effect.
SMILES,PLK1 PBD block,HP1b chromo inh,G9a inh,VDR inhibitor,BAZ2B inh,JMJD2A Tudor
CC1CN(C(=O)c2cc3cc(Cl)cc(Cl)c3oc2=O)CC(C)O1 (stereo not given),21µM*,-23%,2%[59 µM],2%,9%,-5%[11.4 µM]
CCc1cc(-c2n[nH]c(C)c2-c2ccccc2Cl)c(O)cc1OC,-8%,7%,40µM*,19%,?,?
COc1ccccc1-n1c(CNC(=O)c2ccc(S(=O)(=O)N3CCOCC3)cc2)n[nH]c1=S,-10%,21%,8.9µM*,-23%,?,20µM*
Cc1cc(/C=C2\SC(=O)N(C)C2=O)c(C)n1-c1ccc(S(N)(=O)=O)cc1,-4%,24%,45µM*,7%,-3%,-8%
Cc1csc(SCC(=O)c2ccc(S(=O)(=O)N3CCOCC3)cc2)n1,-21%,-10%,28µM*,-11%,-7%,56µM*
Cc1cc(C)cc(-n2c(SCC(=O)N3CCCCCC3)nc3c([nH]c4ccccc43)c2=O)c1,/,28%[57 µM],14%[59 µM],16%,5%,13%
Cc1ccccc1-n1cc(-c2ccc(Br)cc2)nc1SCC(N)=O,4%,-10%,-39%[59 µM],6%,?,?
O=C(O)CSc1ccnc2cc(Cl)ccc12,2%,19%,56µM*,9%,-4%,-11%
CCOC(=O)NC(NC(=S)Nc1ccc(OC)cc1)C(Cl)(Cl)Cl (stereo not given),-12%,13%,6.3µM*,-11%,-4%,0%
Cc1nc(NC(=S)NC(=O)c2cncc(Br)c2)ccc1Br,21µM*,6%,/,?,-28%,18µM*
Cn1nc(C(=O)Nc2cccc(C(F)(F)F)c2)c2c1-c1ccccc1S(=O)(=O)C2,/,45%,-5%[59 µM],7%,1%,1%
FC(F)(Cl)c1nnc2ccc(Sc3ccccn3)nn12,21µM*,41%,25µM*,-10%,-20%,-1%
CCOc1ccccc1NC(=O)C(OC(=O)C1CC1)c1ccccc1 (stereo not given),-3%,19%,21%,1%,-8%,2%
O=C(NC1CCCCC1)C(c1ccccc1)n1c(=O)c(-c2cc3ccccc3[nH]2)nc2ccccc21 (stereo not given),-15%,/,/,/,/,/
COc1ccc(NC(=O)COc2cccc3c2CCN(C)C3=O)c(OC)c1,4%,32%,10%,10%,-28%,-9%
Cc1ccc(NC(=O)CCCn2nc(C)c3sc4ccccc4c3c2=O)c(Cl)c1,/,17%,?,4%,-17%,-26%
CCN(CC)c1ccc(NC(=O)CCNS(=O)(=O)c2ccc3c(c2)CCC(=O)N3)c(C)c1,-10%,?,40µM*,3%,35µM*,?
CCN(CC)CCCC1(CN)OCCc2ccccc21 (stereo not given),1%,23%,25µM*,5%,-1%,-3%
CCN1CCN(CCn2c(=S)[nH]c3ccccc3c2=O)CC1,-2%,31%,?,-13%,3%,-30%
COc1ccc(-c2nc(C)ncc2-c2ccccc2)c(O)c1,-6%,22%,16%,14%,-6%,-18%
CCCc1nn2c(C)c(-c3ccccc3)nc2s1,/,130%,-8%[59 µM],3%,-1%,-14%
CC(C)(c1ccccc1)c1ccc(OCCCNCCO)cc1,-21%,-7%,-23%[12.7 µM],-11%,56µM*,-15%[11.4 µM]
O=C(c1ccccc1)c1coc2c1C(=O)c1ccccc1C2=O,-7%,?,45µM*,8%,32µM*,-19%
CCN(CC)c1ccc(C=C2C(=O)OC3(CCCCC3)OC2=O)cc1,-22%,26%,?,?,?,-31%
COc1ccc(CNC(=O)c2ccc3c(c2)CCN3S(=O)(=O)c2ccc(Cl)cc2)cc1,/,53%,4%[59 µM],3%,-2%,-12%
SMILES,PLK1 PBD block,HP1b chromo inh,G9a inh,VDR inhibitor,BAZ2B inh,JMJD2A Tudor
Cc1ncc(CO)c(CNc2ccc(Oc3ccccc3)cc2)c1O,7%,?,71µM*,13%,?,?
CCCCN(C=O)c1c(CC)nc2c(OCc3cccc(Cl)c3)cccn12,2%,/,/,/,/,/
O=C(CSc1nc2ccccc2[nH]1)N1CCCCC1,-6%,22%,-34%[12.7 µM],9%,-5%,-1%
Cc1ccc(NC(=S)N(Cc2ccc(Br)cc2)Cc2ccc(C(=O)O)cc2)cc1C,?,-19%,45µM*,-10%,-28%,-27%
COc1ccc(C2C(C(=O)c3ccco3)=C(O)C(=O)N2CC2CCCO2)cc1 (stereo not given),-4%,20%,?,3%,-39%,-22%
O=C(c1ccc([N+](=O)[O-])cc1)N1CCC(Cc2ccccc2)CC1,?,-8%,-35%,-7%,?,?
CCC(CC)C1=NN2C(=N)/C(=C/c3ccc(OC(=O)c4ccco4)cc3)C(=O)N=C2S1,30µM*,27%,8%,-22%,-25%,?
CC(C)COC(=O)N(C)C[C@@H]1OCc2cnnn2CCCC(=O)N([C@H](C)CO)C[C@@H]1C,-5%,/,/,/,/,/
Cc1noc(NS(=O)(=O)c2ccc(N/C=C\C(=O)c3cccc4ccccc34)cc2)c1C,24µM*,?,?,?,50µM*,?
Cc1ccc(C)c(CSc2c(C(C)C)cnc3c2c(=O)n(C)c(=O)n3C)c1,/,26%[57 µM],?,16%,-3%,-30%
CC(C)N1CCc2c(sc(NC(=O)c3ccc(S(=O)(=O)N(C)C4CCCCC4)cc3)c2C(N)=O)C1,/,34%,-23%[59 µM],2%,3%,?
c1csc(CNc2ccnc(-c3ccoc3)n2)c1,/,/,-4%[0.501 µM],22µM*,/,/
COc1cnc(-c2ccccn2)[nH]c1=O,-16%,31%,34%,-7%,1.3µM*,40µM*
